# FMDV inh = antivirals against foot and mouth disease virus | FMDV antiviral cell-based qHTS | Potency, µM (top dose mostly 57.9 µM), for inactives: top-dose activity change, negative = inhibition, most hits filed as inhibitors | actives 1.2% (n = 410,000); calls by dose curve; tested in HEK293T cells; note: read-out not given here; potency is the fitted concentration of half-maximal effect; nearly all actives have a fitted effect of over 45% in size
# HCMV antiviral = inhibitors of human cytomegalovirus; HFF cells, HCMV-luciferase reporter, 72 h; active compounds read low; activity change, negative = inhibition, % at 57.5 µM; actives 4.5% (n = 410,000); AID 1259415; in the data active = activity change below about -60%; inconclusive = no clear call, values can overlap the other calls; inactive = above about -39%
#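 Cell-based, HFFs, 1000 cells/well, 16 h 37C; cpds in DMSO + HCMV-luc, MOI 1 PFU/cell; 72 h 37C; OneGlo luminescence after 5 min RT; norm. to buffer vs Salinomycin 10uM.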
# HCV inh = inhibitors of hepatitis C virus infection. Huh7.5.1 HCVcc-Cre infection, luciferase reporter, 44 h. Potency, µM (titrated, usually from 41.8 µM), for inactives: at the top dose activity change, negative = inhibition, usual class: inhibitors. actives 3.4% (n = 340,000). AID 651820; note: potency is the fitted concentration of half-maximal effect
#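 Antiviral activity was scored by luciferase reporter output from cells infected with HCVcc-Cre (~0.5 moi) in presence of compound, 44 h infection period, cells seeded 1,000/well 4 h prior.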
# AmpC detergent = AmpC beta-lactamase inhibition with detergent present | AmpC hydrolysis of nitrocefin, absorbance 480 nm, 0.01% Triton | Potency, µM (titrated, usually from 114 µM), without a hit: at the highest dose activity change, negative = inhibition, actives largely listed as inhibitors | actives 0.041% (n = 370,000) | AID 485294;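 note: potency is the fitted concentration of half-maximal effect; 0% = no-compound wells and -100% = no-enzyme wells; nearly all actives have a fitted effect of over 25% in size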
# Target sequence (P00811 whole entry, looked up): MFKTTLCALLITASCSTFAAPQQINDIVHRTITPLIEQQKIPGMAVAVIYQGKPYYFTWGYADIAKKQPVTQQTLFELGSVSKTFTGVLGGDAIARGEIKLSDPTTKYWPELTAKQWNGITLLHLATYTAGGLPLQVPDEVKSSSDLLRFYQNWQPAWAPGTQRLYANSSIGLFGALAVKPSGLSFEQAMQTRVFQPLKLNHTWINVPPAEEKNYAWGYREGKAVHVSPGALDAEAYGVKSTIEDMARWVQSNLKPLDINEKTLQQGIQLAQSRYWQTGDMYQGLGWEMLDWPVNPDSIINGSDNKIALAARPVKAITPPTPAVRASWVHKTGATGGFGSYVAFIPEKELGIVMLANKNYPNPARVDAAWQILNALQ
#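 AmpC (5.3 nM in the dispensed reagent) in 20 mM phosphate pH 7.0 with 0.01% (detergent screen) or 0.0001% Triton X-100 was preincubated with compounds for 15 min at room temperature. Nitrocefin was then added from an 800 uM solution, and hydrolysis was followed at 480 nm.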
# AmpC no deterg = blocks E. coli AmpC beta-lactamase in detergent-free assay; AID 485341; Potency, µM (highest dose often 57.1 µM), without a hit: at the top dose activity change, negative = inhibition, most hits filed as inhibitors; P00811; AmpC nitrocefin hydrolysis, absorbance 480 nm, 0.0001% Triton; actives 0.52% (n = 330,000);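 note: potency is the fitted concentration of half-maximal effect; plate controls were no compound for no effect and no enzyme for full effect; nearly all actives have a fitted effect of over 20% in size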
#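 AmpC (5.3 nM in the dispensed reagent) in 20 mM phosphate pH 7.0 with 0.01% (detergent screen) or 0.0001% Triton X-100 was preincubated with compounds for 15 min at room temperature. Nitrocefin was then added from an 800 uM solution, and hydrolysis was followed at 480 nm.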
# * = called active by the depositor; ? = inconclusive; nt = not tested or not shown; [ ] = dose if it differs, or a comment. Sampled rows, rich in hits. Any-hit rate of the full collection: about 7.3%. Unless noted, calls come from the whole dose curve; as a rule, active = well fitted curve in the direction sought with a large enough effect; inconclusive = small, poorly fitted or top-dose-only effect, or another doubt; inactive = no such curve, though single readings can be large; an effect the other way counts as inactive or inconclusive. Unless noted, % is set by controls: 0 for no effect and ±100 for the full control effect.
SMILES,FMDV inh,HCMV antiviral,HCV inh,AmpC detergent,AmpC no deterg
Cc1ccc(C(=O)c2cc(C)sc2NC(=O)CN2CCN(C(=O)c3ccco3)CC2)cc1,?,5,13µM*,?,134%
COC(=O)C1=C(C)N(Cc2ccccc2C(F)(F)F)C(=NCc2ccc(OC)cc2)NC1c1cccc(F)c1 (stereo unspecified),nt,20,nt,nt,nt
COc1ccc(Nc2cc3c(cn2)cc(-c2cccc(C(F)(F)F)c2)n3C)c(OC)c1,nt,-1,nt,nt,nt
O=C(NC1CCCc2ccccc21)c1c(F)cccc1Cl (stereo unspecified),1%,-67*,-5%,-8%,-11%
O=C(CN1C(=O)c2ccccc2S1(=O)=O)c1cccc(Br)c1,10µM*,-32,-3%,1%,-11%
O=C(NCC(c1ccco1)N1CCN(c2ccccc2F)CC1)c1cccs1 (stereo unspecified),-5%,nt,1%[8.37 µM],-10%,?
Cc1cc(C)nc(NC(=O)c2cnc3sccn3c2=O)n1,-17%,105,11%,?,40µM*
Cc1cc(C)n(CC(=O)NNC(=O)CC(C)c2ccccc2)n1 (stereo unspecified),-6%,-11,-2%,3%,-12%
CN1C2CCC1CC(N(CCc1ccccc1)C(=O)c1ccc(Cl)cc1)C2 (stereo unspecified),-15%,0,-21%,-3%,60%
O=C(C1COc2ccccc2O1)N1CCN(c2ccc(F)cc2)CC1 (stereo unspecified),nt,6,5%,-12%,20%
O=C(Nc1ccccc1-c1nc2ccccc2s1)c1cccnc1Cl,-17%,-15,35µM*,-3%,72%
O=S(=O)(Nc1cccc(-c2ccc(N3CCCCCC3)nn2)c1)c1ccccc1F,60%,58,-7%,-8%,-45%
CC(=O)NC(c1ccco1)c1cc(Cl)c2ccc(N3CCCCC3)nc2c1O (stereo unspecified),nt,nt,nt,0%,-11%
CC(C)c1ccc(N2C(=O)NC(=O)/C(=C\c3cnc(-c4ccccc4)nc3)C2=O)cc1,-11%,-88*,10%,5%,-30%
CCOc1ccc(Br)cc1C(=O)Nc1ccc(C(=O)NCC(C)C)cc1,-29%,-80*,?,?,-31%
Cc1cc2nc(-c3ccco3)c(Cc3cccc(Cl)c3)n2c(C)c1Br,?,6,nt,nt,nt
Cc1ccc(-c2cc(=O)c3cc(F)ccc3[nH]2)cc1,35%,0,-6%,-6%,-8%
Cc1noc(/C=C/c2ccccn2)c1[N+](=O)[O-],-26%,-102*,-6%,0%,-4%
CCOC(=O)C1=NN(c2ccc(C)cc2)C2(S1)SC(C(C)=O)=C(C)N2c1ccccc1 (stereo unspecified),-24%,-30,14µM*,-9%,-6%
C=CCn1cc(/C=C/c2cc[n+](C)cc2)c2ccccc21,?,-96*,?,-19%,23%
COc1ccccc1CNc1cccc(C)n1,-3%,-39,nt,nt,nt
CCOc1ccccc1CNCc1cccn1-c1nnc(N2CCN(c3ccccc3)CC2)s1,?,-98*,nt,-12%,nt
COc1ccc(OCC(=O)N2CCN(c3nnc(-c4ccc(C)cc4)c4ccccc34)CC2)cc1,28µM*,-29,8.9µM*,-3%,27%
Cc1ccc(S(=O)(=O)Cn2nnnc2CN2CCCC3(CCCCC3)C2)cc1,nt,-68*,3%,5%,-12%
O=C1CC(C(=O)N2CCOc3ccc(CN4CCC(Oc5cccnc5)CC4)cc3C2)c2ccccc21 (stereo unspecified),-18%,nt,nt,nt,nt
SMILES,FMDV inh,HCMV antiviral,HCV inh,AmpC detergent,AmpC no deterg
O=C(Cn1ncc(Cl)c(Cl)c1=O)NCC1CCCCC1,28µM*,-101*,2.8µM*,-11%,-29%
COc1cc2c(cc1NC(=O)COCC(=O)O)oc1ccccc12,-5%,?,2%,1%,-3%
COC(=O)[C@@H]1CCCN1C(=O)c1c(OC)cc(=O)n2c1CCN(Cc1ccc(C)o1)CC2,0%,nt,nt,nt,nt
COc1ccccc1-c1nnc(C2CCN(C(=O)c3ccc(C)cc3)CC2)o1,2%,1,nt,6%,nt
COc1ccc(OCC(=O)N2CCN(c3nnc(-c4ccccc4)c4ccccc34)CC2)cc1,?,15,18µM*,-17%,43%
O=C(NCc1nnc(SCc2ccc(C(F)(F)F)cc2)n1-c1ccccc1)C12CC3CC(CC(C3)C1)C2,?,-19,?,2%,133%
COc1ccc2c(c1)/C(=N/OC(=O)c1cccs1)CCC2,-9%,-13,-13%,?,-27%
O=C(Nc1ccccc1-c1nc2ccccc2s1)c1ccc(F)cc1,-14%,13,nt,2%,nt
COc1ccc(CN2CCc3nc(N4CCN(c5ccc(F)cc5)CC4)ncc3C2)c(OC)c1OC,20µM*,-36,nt,3%,nt
Cc1cc(NCCC(C)C)n2nc(C)c(-c3ccccc3)c2n1,1%,12,8.9µM*,1%,33%
CCc1nc2cc(C(=O)N3CCC[C@H]3CO)cc(NC(=O)c3ccccc3OC)c2n1C,3%,nt,nt,nt,nt
O=C(Nc1ccc(C2=NCCN2)cc1)c1ccc(C(=O)Nc2ccc(C3=NCCN3)cc2)c([N+](=O)[O-])c1,-3%,?,0%,8%,-5%
Cc1cc(C)nc(/N=c2/ssnc2Cl)c1,28µM*,-29,-8%,?,-20%
CC(=O)OC[C@]12CCC(C)=C[C@H]1O[C@@H]1[C@H](O)[C@@H](OC(C)=O)[C@@]2(C)[C@]12CO2,?,-77*,?,3%,-10%
CCOC(=O)C1CCN(C(=O)c2ccc(OCC(=O)Nc3ccc(OCC)cc3)c(OC)c2)CC1,?,-2,?,-6%,151%
Cc1ccc(C)c(NC(=O)CCC(=O)N/N=C/c2ccc[nH]2)c1,-9%,-91*,3.5µM*,-7%,-25%
COC(CNC(=O)c1cccnc1)OC,-6%,-62*,9%,-4%,5%
CC(C)c1ccc(NC(=O)C2CCCN(S(=O)(=O)c3ccc4[nH]c(=O)ccc4c3)C2)cc1 (stereo unspecified),?,-92*,nt,16%,nt
Cc1cc(C)c[n+](CC(=O)c2ccc(-c3ccccc3)cc2)c1,?,-77*,?,-7%,48%
CC(C)(C)C(=O)Nc1ccc(C(=O)OC2CCCCC2)cc1,nt,nt,?,?,0%
CC(C)C(NS(C)(=O)=O)c1nnc2n1CCN(Cc1ccc(Cl)cc1)CC2 (stereo unspecified),-10%,nt,nt,nt,nt
COc1ccccc1N1CCN(C(=O)C(Sc2ccccc2)c2ccccc2)CC1 (stereo unspecified),?,16,11µM*,-1%,45%
